Active and inactive are the calls of the source.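 How the source made its calls, unless noted: active means inhibition at or above 50% at 10 µM; inactive means inhibition below 50%.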
Key:
[1] = inhibitors of TNFa-induced NFkB p65 translocation, primary screen, imaging, HUVEC, MLSMR starter and 10KST1 sets (AID 438;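 active means inhibition above 20% together with a positive visual image hit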;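 further: compound added about 3h40 before a 20 min TNFalpha stimulation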;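 on inhibition: signal is the nuclear over cytoplasmic p65 intensity ratio per well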); details: HUVEC TNFa-induced p65 nuclear translocation; cell count: measured here: nuclei count (cytotoxicity indicator), at 2.08 µM; inhibition: at 2 µM, stronger effect = higher value, 0% TNFa-plus-vehicle, 100% no-TNFa wells
[2] = reduction of polyQ htt aggregates in cells – imaging, exon1htt(103Q)mCFP cells, high-content imaging, primary screen (AID 483;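 active means visual image review flags a hit and inhibition of aggregation exceeds 20%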;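 further: compound exposure lasted 3 days before fixation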;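 on nuclei count: percent of the per-plate median nuclei count of sample wells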); details: exon1htt(103Q)mCFP cell line, aggregate imaging, at 2 µM; inhibition of aggregation: stronger effect = higher value; nuclei count: measured here: cell count, toxicity
[3] = endothelial E-selectin expression blockers – imaging, HUVEC, immunofluorescence, MLSMR starter and 10KST1 sets, primary screen (AID 487;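 active means visually confirmed hit in the image check and inhibition above 20%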;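 on inhibition: signal is fraction of cell area covered by stained E-selectin grains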;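 on nuclei count: 100% = median nuclei count of all wells on the same plate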); details: HUVEC TNFalpha-induced E-selectin immunofluorescence imaging, at 2 µM; inhibition: stronger effect = higher value; nuclei count: measured here: cell number, toxicity
[4] = biological target: Voltage-gated potassium channel subunit beta-2 (Rattus norvegicus) (UniProt P62483); test: inhibitors of rat Kvbeta2 reductase activity – biochemical, NADPH fluorescence, primary screen (AID 622;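 active means fluorescence slope higher than the sample average by over 3 SD, cut at about -0.22 in these data, passing the limit was not always enough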;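 further: slope of raw intensity against log time taken from 70 to 1610 s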); details: recombinant KvBeta, 4-cyanobenzaldehyde reduction, at 10 µM, stronger effect = higher value
[5] = biological target: Voltage-gated potassium channel subunit beta-2 (Rattus norvegicus) (UniProt P62483); test: enhancers of rat Kvbeta2 NADPH turnover – biochemical, NADPH fluorescence, primary screen (AID 623;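 active means NADPH fluorescence slope more negative than the mean of all samples by about 3 SD, 99.7% confidence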;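 further: fluorescence intensity change per second fitted from 20 to 320 s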); details: Recombinant KvBeta, NADPH fluorescence decrease slope, 10 min; at 10 µM; stronger effect = lower value
[6] = biological target: Alpha-2C adrenergic receptor (Homo sapiens) (UniProt P18825); test: compounds altering alpha2C-coupled GIRK flux – cell-based, HEK293 alpha2C/GIRK1/2, thallium flux, primary screen (AID 624;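 active means fluorescence slope after compound addition differing from the mean of all screened samples at 99.7% confidence, in either direction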;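 further: slope of fluorescence ratio to pre-addition baseline per second over 15 to 24 s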); details: thallium flux BTC fluorescence, at 10 µM, actives lie on both sides
[7] = blockers of RIG-like receptor reporter activation – cell-based, Sendai virus stimulus, luciferase, 10K MLSCN set, TLR/RLR signaling modifier project, primary screen (AID 602276); details: HEK293 RL24 IRF3 luciferase reporter, at 10 µM, stronger effect = higher value;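 further: firefly luciferase from ISG56 promoter only with Renilla not read in this screen; 0% = Sendai virus plus DMSO and 100% = medium plus DMSO without virus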
[8] = TLR3 IRF3 reporter activation blockers – cell-based, poly I:C stimulus, luciferase, 10K MLSCN set, primary screen (AID 602277;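 active means inhibition of the reporter signal at or above 50%; inactive means inhibition below 50%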); details: HEK293-TLR3 RL24 IRF3 luciferase reporter, at 10 µM, stronger effect = higher value

Sequence of Voltage-gated potassium channel subunit beta-2 (Rattus norvegicus) (P62483 whole entry, looked up): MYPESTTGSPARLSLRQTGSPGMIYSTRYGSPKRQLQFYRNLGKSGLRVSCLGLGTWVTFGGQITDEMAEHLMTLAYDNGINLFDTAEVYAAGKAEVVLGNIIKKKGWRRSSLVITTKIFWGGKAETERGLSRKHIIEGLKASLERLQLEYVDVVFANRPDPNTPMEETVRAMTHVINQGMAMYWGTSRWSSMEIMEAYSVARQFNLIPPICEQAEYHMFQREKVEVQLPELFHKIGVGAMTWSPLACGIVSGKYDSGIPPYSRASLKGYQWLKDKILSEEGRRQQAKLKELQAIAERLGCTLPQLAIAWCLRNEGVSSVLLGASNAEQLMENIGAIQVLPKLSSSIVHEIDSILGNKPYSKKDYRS
Sequence of Alpha-2C adrenergic receptor (Homo sapiens) (P18825 whole entry, looked up): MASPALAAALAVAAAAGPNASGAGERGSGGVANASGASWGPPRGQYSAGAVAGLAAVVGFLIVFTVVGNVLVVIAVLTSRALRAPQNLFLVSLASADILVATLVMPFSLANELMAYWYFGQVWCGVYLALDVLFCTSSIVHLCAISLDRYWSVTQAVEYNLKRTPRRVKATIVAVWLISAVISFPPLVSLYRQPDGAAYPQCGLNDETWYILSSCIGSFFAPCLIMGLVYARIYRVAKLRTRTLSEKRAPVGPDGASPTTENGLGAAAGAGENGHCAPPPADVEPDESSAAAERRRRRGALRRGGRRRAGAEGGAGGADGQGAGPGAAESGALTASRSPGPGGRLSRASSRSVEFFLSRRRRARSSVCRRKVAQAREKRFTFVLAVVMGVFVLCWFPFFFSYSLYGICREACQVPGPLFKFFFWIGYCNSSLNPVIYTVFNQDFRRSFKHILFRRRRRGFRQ

## CCCSc1nc2c(cnn2-c2ccc(Cl)cc2)c(=O)[nH]1
[1]
  cell count: 213
  inhibition: -1.3% (inactive)
[2]
  inhibition of aggregation: -9.2% (inactive)
  nuclei count: 108%
[3]
  inhibition: -40.2% (inactive)
  nuclei count: 122%
[4]
  fluorescence slope: -0.609 (inactive)
[5]
  NADPH fluorescence slope: -1.8e-05 (inactive)
[6]
  slope: 0.011 (inactive)
[7]
  inhibition: 16% (inactive)
[8]
  inhibition: 14.5% (inactive)

## Cc1cccc2cc(C#N)c(SCCN3CCCCC3)nc12
[1]
  cell count: 413
  inhibition: -7.1% (inactive)
[2]
  inhibition of aggregation: -42.5% (inactive)
  nuclei count: 108%
[3]
  inhibition: -46.6% (inactive)
  nuclei count: 108%
[4]
  fluorescence slope: -0.334 (inactive)
[5]
  NADPH fluorescence slope: -4.3e-05 (inactive)
[6]
  slope: 0.00498 (inactive)
[7]
  inhibition: 13.4% (inactive)
[8]
  inhibition: 99% (active)

## COc1cc(-c2noc(-c3ccccc3C(=O)NCc3ccco3)n2)cc(OC)c1OC
[1]
  cell count: 654
  inhibition: -5.4% (inactive)
[2]
  inhibition of aggregation: -4% (inactive)
  nuclei count: 112%
[3]
  inhibition: -111% (inactive)
  nuclei count: 156%
[4]
  fluorescence slope: -0.59 (inactive)
[5]
  NADPH fluorescence slope: -4.7e-05 (inactive)
[6]
  slope: 0.00612 (inactive)
[7]
  inhibition: 14.7% (inactive)
[8]
  inhibition: 31.9% (inactive)

## COc1ccc(C(=O)NCc2nnc(SCC(=O)Nc3cc(C)cc(C)c3)o2)cc1OC
[1]
  cell count: 611
  inhibition: -14.4% (inactive)
[2]
  inhibition of aggregation: 14% (inactive)
  nuclei count: 76.5%
[3]
  inhibition: -100% (inactive)
  nuclei count: 115%
[4]
  fluorescence slope: -0.272 (inactive)
[5]
  NADPH fluorescence slope: -1e-05 (inactive)
[6]
  slope: 0.00582 (inactive)
[7]
  inhibition: 9% (inactive)
[8]
  inhibition: 9.85% (inactive)

## COC(=O)Cc1c(C)c2ccc(OCC(=O)N3CCOCC3)cc2oc1=O
[1]
  cell count: 439
  inhibition: 15.7% (inactive)
[2]
  inhibition of aggregation: 7.7% (inactive)
  nuclei count: 113%
[3]
  inhibition: -28.7% (inactive)
  nuclei count: 74.6%
[4]
  fluorescence slope: -0.363 (inactive)
[5]
  NADPH fluorescence slope: -1.5e-05 (inactive)
[6]
  slope: 0.00545 (inactive)
[7]
  inhibition: 17.8% (inactive)
[8]
  inhibition: 13.9% (inactive)

## CCOC(=O)c1c(C)[nH]c(C(=O)Cn2c(=O)c3c(ncn3CC)n(Cc3ccccc3)c2=O)c1C
[1]
  cell count: 752
  inhibition: 4% (inactive)
[2]
  inhibition of aggregation: 8.3% (inactive)
  nuclei count: 88.5%
[3]
  inhibition: -32.2% (inactive)
  nuclei count: 127%
[4]
  fluorescence slope: -0.29 (inactive)
[5]
  NADPH fluorescence slope: -3.2e-05 (inactive)
[6]
  slope: 0.00419 (inactive)
[7]
  inhibition: 15.3% (inactive)
[8]
  inhibition: 24.5% (inactive)

## Cc1c(C#N)c2ncnc(-c3ccccc3)c2n1-c1ccccc1
[1]
  cell count: 287
  inhibition: 0.4% (inactive)
[2]
  inhibition of aggregation: -11.3% (inactive)
  nuclei count: 99.5%
[3]
  inhibition: -8.1% (inactive)
  nuclei count: 108%
[4]
  fluorescence slope: -0.448 (inactive)
[5]
  NADPH fluorescence slope: -0.000103 (inactive)
[6]
  slope: 0.00601 (inactive)
[7]
  inhibition: 15.3% (inactive)
[8]
  inhibition: 34.5% (inactive)

## Cc1cc(OCC(=O)NCCO)cc(C)c1Cl
[1]
  cell count: 419
  inhibition: -2.3% (inactive)
[2]
  inhibition of aggregation: 11.1% (inactive)
  nuclei count: 73.3%
[3]
  inhibition: 28.3% (inactive)
  nuclei count: 92.3%
[4]
  fluorescence slope: -0.428 (inactive)
[5]
  NADPH fluorescence slope: 2.8e-05 (inactive)
[6]
  slope: 0.00371 (inactive)
[7]
  inhibition: -0.456% (inactive)
[8]
  inhibition: 24.5% (inactive)
